# Measured values from paper PMC7862700, “An all-to-all approach to the identification of sequence-specific readers for epigenetic DNA modifications on cytosine”.
# Experiments:
# Assay in all cases: DAPPL (digital affinity profiling via proximity ligation, sequencing); 10 mM Tris-HCl pH 7.5, 50 mM NaCl, 1 mM DTT, 4% glycerol, room temperature, 30 min; GST-TFs on glutathione beads, 16-mer random dsDNA library, 0.1% formaldehyde crosslink after washing; high values mean tight binding
# FEV = target: T1, FEV (Homo sapiens, UniProt Q99581 1-238); details: protein: recombinant; tags: N-terminal GST; dsDNA, one strand shown
# T1 sequence: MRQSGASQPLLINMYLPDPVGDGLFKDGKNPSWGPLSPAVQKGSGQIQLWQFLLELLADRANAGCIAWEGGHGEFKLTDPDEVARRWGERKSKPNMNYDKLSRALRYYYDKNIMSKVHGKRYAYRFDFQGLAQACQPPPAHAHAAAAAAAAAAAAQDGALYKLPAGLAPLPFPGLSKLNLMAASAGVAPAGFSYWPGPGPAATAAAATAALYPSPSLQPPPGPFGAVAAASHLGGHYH
# Method in brief: (§1)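 A tag-only sample was pooled with DNA-barcoded human transcription factors that had been expressed in yeast as GST fusions and captured on glutathione beads. The pools were incubated for 30 min at room temperature with 200 nmole of a random double-stranded 16-mer DNA library in Tris/NaCl/DTT/glycerol buffer, then washed, crosslinked with 0.1% formaldehyde, proximity-ligated (BsaI/T4 ligase, 1 h, 37 °C), PCR-amplified and sequenced on an Illumina NextSeq500. Binding signal is each hexamer's read frequency for a factor divided by its frequency for the tag-only sample.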
# ETV5 = ETV5 (Homo sapiens, UniProt P41161 1-510); details: protein: recombinant; tags: N-terminal GST; dsDNA, one strand shown
# ETV5, sequence (P41161 whole entry): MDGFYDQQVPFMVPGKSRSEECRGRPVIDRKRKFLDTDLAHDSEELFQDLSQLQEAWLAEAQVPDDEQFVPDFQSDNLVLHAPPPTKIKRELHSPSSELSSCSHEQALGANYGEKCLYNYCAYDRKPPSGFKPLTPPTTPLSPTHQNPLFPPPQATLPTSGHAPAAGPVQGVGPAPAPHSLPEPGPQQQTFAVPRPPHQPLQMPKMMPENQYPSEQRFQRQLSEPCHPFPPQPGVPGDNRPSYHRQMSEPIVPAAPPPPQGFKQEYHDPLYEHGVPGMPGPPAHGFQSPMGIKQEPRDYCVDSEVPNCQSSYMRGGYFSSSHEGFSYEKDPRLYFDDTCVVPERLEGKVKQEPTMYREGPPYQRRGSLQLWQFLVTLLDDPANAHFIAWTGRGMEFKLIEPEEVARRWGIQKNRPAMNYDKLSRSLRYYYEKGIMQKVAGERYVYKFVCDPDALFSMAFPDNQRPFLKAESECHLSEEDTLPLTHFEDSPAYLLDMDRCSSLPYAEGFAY
# Method in brief: as §1
# HSF1 = HSF1 (Homo sapiens, UniProt Q00613 1-529); details: protein: recombinant; tags: N-terminal GST; chain copies: 3; dsDNA, one strand shown
# HSF1, sequence (Q00613 whole entry): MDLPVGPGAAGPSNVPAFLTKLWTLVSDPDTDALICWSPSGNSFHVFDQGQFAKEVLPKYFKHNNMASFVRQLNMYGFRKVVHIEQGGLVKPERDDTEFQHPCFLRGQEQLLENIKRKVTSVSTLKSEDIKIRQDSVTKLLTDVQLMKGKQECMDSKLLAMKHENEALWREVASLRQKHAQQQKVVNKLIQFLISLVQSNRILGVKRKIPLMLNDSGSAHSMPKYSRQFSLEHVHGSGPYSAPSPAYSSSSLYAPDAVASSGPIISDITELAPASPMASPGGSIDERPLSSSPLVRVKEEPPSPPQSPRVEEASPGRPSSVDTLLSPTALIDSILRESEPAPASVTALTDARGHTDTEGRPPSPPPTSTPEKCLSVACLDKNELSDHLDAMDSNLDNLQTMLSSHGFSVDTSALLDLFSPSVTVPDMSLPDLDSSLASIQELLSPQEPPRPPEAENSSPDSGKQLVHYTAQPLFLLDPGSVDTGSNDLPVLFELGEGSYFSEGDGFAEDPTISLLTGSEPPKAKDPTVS
# Method in brief: as §1
# SPIC = target: T2, SPIC (Homo sapiens, UniProt Q8N5J4 1-248); details: protein: recombinant; tags: N-terminal GST; dsDNA, one strand shown
# T2 sequence: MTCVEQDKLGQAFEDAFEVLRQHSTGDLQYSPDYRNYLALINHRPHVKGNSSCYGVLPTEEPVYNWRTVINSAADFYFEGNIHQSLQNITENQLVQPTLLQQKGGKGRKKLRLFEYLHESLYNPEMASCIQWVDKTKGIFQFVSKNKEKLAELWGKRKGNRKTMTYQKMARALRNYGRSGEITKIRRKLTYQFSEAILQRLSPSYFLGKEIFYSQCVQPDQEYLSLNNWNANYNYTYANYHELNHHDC
# Method in brief: as §1
# ELF4 = ELF4 (Homo sapiens, UniProt Q99607 1-663); details: protein: recombinant; tags: N-terminal GST; dsDNA, one strand shown
# ELF4, sequence (Q99607 whole entry): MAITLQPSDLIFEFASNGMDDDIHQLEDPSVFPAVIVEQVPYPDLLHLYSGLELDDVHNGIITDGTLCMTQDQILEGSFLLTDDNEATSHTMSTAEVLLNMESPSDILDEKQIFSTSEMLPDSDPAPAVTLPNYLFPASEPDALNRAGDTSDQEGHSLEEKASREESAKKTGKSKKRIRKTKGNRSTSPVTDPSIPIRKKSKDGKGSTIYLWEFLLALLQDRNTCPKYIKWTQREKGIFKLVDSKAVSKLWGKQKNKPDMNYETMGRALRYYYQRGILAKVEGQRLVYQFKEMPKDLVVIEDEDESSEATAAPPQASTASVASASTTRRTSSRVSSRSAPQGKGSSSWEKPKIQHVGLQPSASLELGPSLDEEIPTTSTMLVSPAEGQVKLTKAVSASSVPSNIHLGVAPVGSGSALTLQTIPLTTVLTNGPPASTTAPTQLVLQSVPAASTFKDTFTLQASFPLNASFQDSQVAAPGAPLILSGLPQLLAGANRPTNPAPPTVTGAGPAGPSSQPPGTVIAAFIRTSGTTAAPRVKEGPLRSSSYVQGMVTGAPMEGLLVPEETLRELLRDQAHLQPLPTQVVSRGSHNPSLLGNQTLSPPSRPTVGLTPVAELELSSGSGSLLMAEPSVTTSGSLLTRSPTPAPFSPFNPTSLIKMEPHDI
# Method in brief: as §1
# ELK4 = target: T3, ELK4 (Homo sapiens, UniProt P28324-2 1-405); details: protein: recombinant; tags: N-terminal GST; dsDNA, one strand shown
# T3 sequence: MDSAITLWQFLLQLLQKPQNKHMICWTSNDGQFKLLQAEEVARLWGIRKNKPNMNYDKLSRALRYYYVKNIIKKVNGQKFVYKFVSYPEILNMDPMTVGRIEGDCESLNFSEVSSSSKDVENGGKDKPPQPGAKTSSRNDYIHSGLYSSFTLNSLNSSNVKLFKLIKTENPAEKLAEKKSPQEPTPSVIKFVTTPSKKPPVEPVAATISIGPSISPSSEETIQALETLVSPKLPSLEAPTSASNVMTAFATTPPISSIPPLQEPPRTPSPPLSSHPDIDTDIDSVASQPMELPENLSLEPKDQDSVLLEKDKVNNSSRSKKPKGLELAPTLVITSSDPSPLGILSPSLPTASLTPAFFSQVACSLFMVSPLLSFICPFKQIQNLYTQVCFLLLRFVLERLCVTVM
# Method in brief: as §1
# ETV2 = target: T4, ETV2 (Homo sapiens, UniProt O00321 1-342); details: protein: recombinant; tags: N-terminal GST; dsDNA, one strand shown
# T4 sequence: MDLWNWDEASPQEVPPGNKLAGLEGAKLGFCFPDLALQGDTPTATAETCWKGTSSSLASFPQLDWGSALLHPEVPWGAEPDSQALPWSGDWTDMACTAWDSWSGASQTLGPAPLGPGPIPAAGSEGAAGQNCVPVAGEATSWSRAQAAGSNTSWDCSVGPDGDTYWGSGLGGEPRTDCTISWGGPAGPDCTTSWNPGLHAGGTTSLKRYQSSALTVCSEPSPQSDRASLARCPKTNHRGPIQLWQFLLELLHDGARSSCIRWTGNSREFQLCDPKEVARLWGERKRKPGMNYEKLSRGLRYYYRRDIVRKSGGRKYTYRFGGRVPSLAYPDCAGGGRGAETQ
# Method in brief: as §1
# ELF3 = target: T5, ELF3 (Homo sapiens, UniProt P78545 1-371); details: protein: recombinant; tags: N-terminal GST; dsDNA, one strand shown
# T5 sequence: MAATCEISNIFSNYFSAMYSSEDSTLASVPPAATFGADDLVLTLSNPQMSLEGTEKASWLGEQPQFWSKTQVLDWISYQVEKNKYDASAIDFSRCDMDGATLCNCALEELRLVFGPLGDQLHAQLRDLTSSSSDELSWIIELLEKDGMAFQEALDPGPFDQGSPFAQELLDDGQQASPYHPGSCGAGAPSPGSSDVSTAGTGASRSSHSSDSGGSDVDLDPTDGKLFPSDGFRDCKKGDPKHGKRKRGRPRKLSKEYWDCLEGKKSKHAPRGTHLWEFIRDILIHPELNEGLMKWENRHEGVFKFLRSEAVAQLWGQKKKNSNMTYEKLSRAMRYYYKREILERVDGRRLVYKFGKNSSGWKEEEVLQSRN
# Method in brief: as §1
# CRX = CRX (Homo sapiens, UniProt O43186 1-299); details: protein: recombinant; tags: N-terminal GST; dsDNA, one strand shown
# CRX, sequence (O43186 whole entry): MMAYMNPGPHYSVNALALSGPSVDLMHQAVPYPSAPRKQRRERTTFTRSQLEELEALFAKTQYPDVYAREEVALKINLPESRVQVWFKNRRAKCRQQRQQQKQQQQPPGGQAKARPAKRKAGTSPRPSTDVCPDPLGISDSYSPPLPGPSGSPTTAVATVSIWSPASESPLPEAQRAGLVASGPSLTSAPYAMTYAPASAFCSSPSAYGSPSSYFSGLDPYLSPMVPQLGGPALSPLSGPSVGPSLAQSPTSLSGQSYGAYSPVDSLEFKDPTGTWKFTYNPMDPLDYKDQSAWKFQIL
# Method in brief: as §1
# ETV1 = ETV1 (Homo sapiens, UniProt P50549 1-477); details: protein: recombinant; tags: N-terminal GST; dsDNA, one strand shown
# ETV1, sequence (P50549 whole entry): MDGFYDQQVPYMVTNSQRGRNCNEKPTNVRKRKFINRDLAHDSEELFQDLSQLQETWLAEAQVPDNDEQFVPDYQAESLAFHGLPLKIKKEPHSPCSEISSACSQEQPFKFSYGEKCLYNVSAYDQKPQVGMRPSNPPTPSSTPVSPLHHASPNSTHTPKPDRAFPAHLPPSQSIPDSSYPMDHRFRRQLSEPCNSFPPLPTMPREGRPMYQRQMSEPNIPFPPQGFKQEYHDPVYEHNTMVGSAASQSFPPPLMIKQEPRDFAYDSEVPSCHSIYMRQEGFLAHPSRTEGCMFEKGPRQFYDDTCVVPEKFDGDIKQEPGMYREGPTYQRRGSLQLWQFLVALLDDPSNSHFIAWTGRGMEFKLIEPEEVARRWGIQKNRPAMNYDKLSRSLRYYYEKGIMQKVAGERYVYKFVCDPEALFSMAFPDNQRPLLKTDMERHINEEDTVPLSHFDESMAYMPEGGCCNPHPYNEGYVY
# Method in brief: as §1
sequence,measurement,setting,value
TGATGG,binding signal,FEV,"1.16 fold enrichment (6-mer frequency, TF over GST control)"
same,binding signal,ETV5,"1.34 fold enrichment (6-mer frequency, TF over GST control)"
same,binding signal,HSF1,"1.26 fold enrichment (6-mer frequency, TF over GST control)"
same,binding signal,SPIC,"1.51 fold enrichment (6-mer frequency, TF over GST control)"
same,binding signal,ELF4,"1.29 fold enrichment (6-mer frequency, TF over GST control)"
same,binding signal,ELK4,"1.33 fold enrichment (6-mer frequency, TF over GST control)"
same,binding signal,ETV2,"1.29 fold enrichment (6-mer frequency, TF over GST control)"
same,binding signal,ELF3,"1.32 fold enrichment (6-mer frequency, TF over GST control)"
same,binding signal,CRX,"1.1 fold enrichment (6-mer frequency, TF over GST control)"
same,binding signal,ETV1,"1.32 fold enrichment (6-mer frequency, TF over GST control)"
